This is part of a sample that, as a whole, favours compounds with a hit. Of some 83,000 tested, about 20% had one in any assay.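 Percent growth is the endpoint: 0 to 100 indicates growth inhibition (40 means 60% inhibition), 0 means no net growth, and negative values indicate cell death.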 Calls of active or inactive are those of the source. The calls were made as follows: active = growth percent below 10; inactive = the rest.
How the values were obtained:
Test in all cases: NCI-60 one-dose screen, 48 h (100 = growth as untreated, 0 = no growth, -100 = all killed)
Details in all cases: 10 µM unless noted
NCI-H23 lung = tested on: NCI-H23 lung
NCI-H226 lung = tested on: NCI-H226 lung
NCI-H322M lung = tested on: NCI-H322M lung
HOP-62 NSCLC = tested on: HOP-62 NSCLC
NCI-H460 lung = tested on: NCI-H460 lung
HOP-92 NSCLC = tested on: HOP-92 NSCLC
NCI-H522 lung = tested on: NCI-H522 lung
A549/ATCC NSCLC = tested on: A549/ATCC NSCLC
786-0 renal = tested on: 786-0 renal
COLO 205 colon = tested on: COLO 205 colon
DU-145 prostate = tested on: DU-145 prostate
K-562 leukemia = tested on: K-562 leukemia
MALME-3M melanoma = tested on: MALME-3M melanoma
MDA-MB-231 breast = tested on: MDA-MB-231 breast
RXF 393 renal = tested on: RXF 393 renal
SF-268 CNS = tested on: SF-268 CNS
SF-295 CNS = tested on: SF-295 CNS
SF-539 CNS = tested on: SF-539 CNS
UACC-257 melanoma = tested on: UACC-257 melanoma
M14 melanoma = tested on: M14 melanoma

Measured: growth

CC(/C=C1\SC(=S)N(CC(=O)NC(Cc2c[nH]c3ccccc23)C(=O)O)C1=O)=C\c1ccccc1 (stereo not given)
inactive: NCI-H23 lung 99.9% | NCI-H226 lung 102% | NCI-H322M lung 102% | HOP-62 NSCLC 96.3% | NCI-H460 lung 103% | HOP-92 NSCLC 106% | NCI-H522 lung 93.3% | A549/ATCC NSCLC 103% | 786-0 renal 102% | COLO 205 colon 116% | DU-145 prostate 112% | K-562 leukemia 107% | MALME-3M melanoma 107% | MDA-MB-231 breast 104% | RXF 393 renal 106% | SF-268 CNS 92.8% | SF-295 CNS 104% | SF-539 CNS 104% | UACC-257 melanoma 100% | M14 melanoma 103%

C#CCOc1ccc2ncnc(Nc3cccc(NC(=O)CCl)c3)c2c1
inactive: NCI-H23 lung 73.5% | NCI-H226 lung 88.3% | NCI-H322M lung 92.1% | HOP-62 NSCLC 93.2% | NCI-H460 lung 49.2% | HOP-92 NSCLC 85% | NCI-H522 lung 38.9% | A549/ATCC NSCLC 67% | 786-0 renal 72.6% | COLO 205 colon 96.7% | DU-145 prostate 74% | K-562 leukemia 55.2% | MALME-3M melanoma 71.9% | MDA-MB-231 breast 73.7% | RXF 393 renal 79.6% | SF-268 CNS 60.6% | SF-295 CNS 106% | SF-539 CNS 84.4% | UACC-257 melanoma 80.3% | M14 melanoma 77.1%

C[C@@H](CO)[C@@H]1CC[C@]2(C(=O)N3CCN(C)CC3)CC[C@]3(C)[C@H](CC[C@@H]4[C@@]5(C)CC[C@H](O)C(C)(C)[C@@H]5CC[C@]43C)[C@@H]12
inactive: NCI-H23 lung 78.5% | NCI-H226 lung 81.4% | NCI-H322M lung 99.7% | HOP-62 NSCLC 116% | NCI-H460 lung 49.4% | HOP-92 NSCLC 47.7% | NCI-H522 lung 74.1% | A549/ATCC NSCLC 88.6% | 786-0 renal 74% | COLO 205 colon 90.2% | DU-145 prostate 67.7% | MALME-3M melanoma 105% | MDA-MB-231 breast 82.8% | RXF 393 renal 81.5% | SF-268 CNS 56.7% | SF-295 CNS 90.4% | SF-539 CNS 86.1% | UACC-257 melanoma 98% | M14 melanoma 101%
active: K-562 leukemia 4.66%

CC(=O)c1c(Nc2ccc(F)c(F)c2F)[nH]c2c(F)cc(F)cc2c1=O
inactive: 786-0 renal 12.1% | DU-145 prostate 18.1% | SF-268 CNS 17.9%
active: NCI-H23 lung -3.83% | NCI-H226 lung -15.6% | NCI-H322M lung 4.47% | HOP-62 NSCLC -21.5% | NCI-H460 lung 2.98% | HOP-92 NSCLC -18.8% | NCI-H522 lung -11.1% | A549/ATCC NSCLC 4.48% | COLO 205 colon -65% | K-562 leukemia 7.47% | MALME-3M melanoma -22.6% | MDA-MB-231 breast -1.7% | RXF 393 renal -4.56% | SF-295 CNS -35.3% | SF-539 CNS 1.53% | UACC-257 melanoma -18.4% | M14 melanoma 2.68%

O=C(Cn1nnc2ccccc21)N/N=C/c1ccccc1F
inactive: NCI-H23 lung 105% | NCI-H226 lung 85.8% | NCI-H322M lung 93.6% | HOP-62 NSCLC 102% | NCI-H460 lung 104% | HOP-92 NSCLC 103% | NCI-H522 lung 84.9% | A549/ATCC NSCLC 89.2% | 786-0 renal 97.5% | COLO 205 colon 113% | DU-145 prostate 107% | K-562 leukemia 94.3% | MALME-3M melanoma 102% | MDA-MB-231 breast 91.1% | RXF 393 renal 101% | SF-268 CNS 93.9% | SF-295 CNS 111% | SF-539 CNS 102% | UACC-257 melanoma 93% | M14 melanoma 108%

CC(C)=CC(=O)N[C@@H]1CC2CCC3C(CC[C@@]4(C)C3CC[C@@H]4C(C)N(C)C)[C@@]2(C)C[C@@H]1O (stereo not given in full)
active: K-562 leukemia -17.1% | SF-539 CNS -19.5%
inactive: NCI-H23 lung 43.8% | NCI-H226 lung 89.1% | NCI-H322M lung 104% | HOP-62 NSCLC 56.4% | NCI-H460 lung 32.1% | HOP-92 NSCLC 40.6% | NCI-H522 lung 83% | A549/ATCC NSCLC 74.5% | 786-0 renal 58.5% | COLO 205 colon 14.8% | DU-145 prostate 74.1% | MALME-3M melanoma 32.3% | MDA-MB-231 breast 74.6% | RXF 393 renal 20.6% | SF-268 CNS 32.3% | SF-295 CNS 11.1% | UACC-257 melanoma 31.2% | M14 melanoma 47.3%

COc1cc(-c2nc3ccc(C)cc3[nH]2)ccc1OCC(=O)N=Nc1c(O)[nH]c2ccc(Cl)cc12
active: NCI-H460 lung -56.1% | HOP-92 NSCLC 2.42% | 786-0 renal -82.5% | COLO 205 colon -15.9% | K-562 leukemia -39.3% | MALME-3M melanoma -26.9% | MDA-MB-231 breast -61.6% | RXF 393 renal -40.7% | SF-295 CNS -7.5% | SF-539 CNS -80% | M14 melanoma 3.17%
inactive: NCI-H23 lung 23.2% | NCI-H226 lung 86.8% | NCI-H322M lung 36.9% | HOP-62 NSCLC 18.3% | NCI-H522 lung 20.6% | A549/ATCC NSCLC 29.7% | DU-145 prostate 22.9% | SF-268 CNS 31.4% | UACC-257 melanoma 39.4%

S=c1ssnc1-c1cccs1
inactive: NCI-H23 lung 85% | NCI-H226 lung 96.1% | NCI-H322M lung 94.5% | HOP-62 NSCLC 103% | NCI-H460 lung 107% | HOP-92 NSCLC 80.5% | NCI-H522 lung 96.3% | A549/ATCC NSCLC 117% | 786-0 renal 65.1% | COLO 205 colon 115% | DU-145 prostate 123% | K-562 leukemia 73.3% | MALME-3M melanoma 66.3% | MDA-MB-231 breast 88.8% | RXF 393 renal 116% | SF-268 CNS 97.9% | SF-295 CNS 78.3% | SF-539 CNS 106% | UACC-257 melanoma 107% | M14 melanoma 94.2%

Source: PubChem BioAssay (NCI)
